From PubChem BioAssay (EPA / NIEHS) come the findings set out here.

Read-out in test [1]: TIMP metallopeptidase inhibitor 2 (TIMP2), TIMP2 (gene 7077)
In words: BSK_KF3CT_TIMP2: BioMAP Diversity Plus: KF3CT Assay for TIMP metallopeptidase inhibitor 2 (TIMP2) Biomarker Activity (AID 2283071). Particulars: primary human keratinocytes with fibroblasts; actives raise or lower the signal. The procedure, abridged: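 Chemicals were dosed onto human skin primary co-cultures of keratinocytes and foreskin fibroblasts, and TIMP-2 was measured by ELISA after 24 hours. Activity in either direction was fitted relative to DMSO.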

Read-out in test [2]: Transforming growth factor beta 1 (TGFb1), TGFB1 (gene 7040)
In words: BSK_KF3CT_TGFb1: BioMAP Diversity Plus: KF3CT Assay for Transforming growth factor beta 1 (TGFb1) Biomarker Activity (AID 2283072). Particulars: primary human keratinocytes with fibroblasts; actives raise or lower the signal. The procedure, abridged: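 KF3CT co-culture (keratinocytes + fibroblasts), 24 h exposure → TGF-b1 ELISA → bidirectional fit, DMSO = baseline. Parallel SRB total-protein staining (0.1% SRB, 10% TCA fixation, 560 nm) for cytotoxicity.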

Read-out in test [3]: C-C motif chemokine 2 (Homo sapiens) (UniProt P13500)
In words: BSK_KF3CT_MCP1: BioMAP Diversity Plus: KF3CT Assay for Monocyte Chemoattractant Protein 1 (MCP1/CCL2) Biomarker Activity (AID 2283073). Particulars: primary human keratinocytes with fibroblasts; actives raise or lower the signal. The procedure, abridged: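 Human keratinocyte–foreskin fibroblast co-culture; MCP-1 measured by ELISA 24 h after dosing. Bidirectional fit vs DMSO; cytotoxicity tracked by SRB total protein in parallel cultures.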

Read-out in test [4]: Matrix Metallopeptidase 9 (MMP9), MMP9 (gene 4318)
Description: BSK_KF3CT_MMP9: BioMAP Diversity Plus: KF3CT Assay for Matrix Metallopeptidase 9 (MMP9) Biomarker Activity (AID 2283074).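 On AC50: MMP9 protein level quantified by ELISA in the co-culture.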 The settings on record: primary human keratinocytes with fibroblasts; actives raise or lower the signal. The procedure, abridged: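 Values come from bidirectional fitting relative to DMSO of MMP-9 levels, which were measured by ELISA. Measurements were taken 24 h after chemical dosing of a keratinocyte and foreskin fibroblast co-culture.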

Read-out in test [5]: urokinase plasminogen activator (uPA), PLAU (gene 5328)
Description: BSK_KF3CT_uPA: BioMAP Diversity Plus: KF3CT Assay for urokinase plasminogen activator (uPA) Biomarker Activity (AID 2283075). Particulars: primary human keratinocytes with fibroblasts; actives raise or lower the signal. The procedure, abridged: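 Values derive from bidirectional fitting against DMSO controls. Keratinocyte/foreskin fibroblast co-cultures received chemical; 24 h later uPA was detected by ELISA, with SRB total-protein staining in parallel wells for overt cytotoxicity.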

Read-out in test [6]: CD40, CD40 (gene 958)
In words: BSK_LPS_CD40: BioMAP Diversity Plus: LPS Assay for CD40 Biomarker Activity (AID 2283076). The settings on record: primary human HUVEC with PBMC; actives raise or lower the signal. The procedure, abridged:
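HUVEC plus PBMC co-culture stimulated with LPS; CD40 quantified by ELISA 24 h after compound dosing. Fitting was bidirectional relative to DMSO. SRB staining of parallel cultures flagged overt cytotoxicity.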

Read-out in test [7]: E-selectin (Homo sapiens) (UniProt P16581)
In words: BSK_LPS_Eselectin: BioMAP Diversity Plus: LPS Assay for Eselectin Biomarker Activity (AID 2283077). Particulars: primary human HUVEC with PBMC; actives raise or lower the signal. The procedure, abridged: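 Human umbilical vein endothelial cells co-cultured with PBMC under LPS stimulation; cell-surface E-selectin measured by ELISA 24 h after dosing. Change in either direction versus DMSO, with SRB total-protein staining in parallel cultures for cytotoxicity.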

Read-out in test [8]: Interleukin-8 (IL8), CXCL8 (gene 3576)
Description: BSK_LPS_IL8: BioMAP Diversity Plus: LPS Assay for Interleukin-8 (IL8) Biomarker Activity (AID 2283078). Particulars: primary human HUVEC with PBMC; actives raise or lower the signal. The procedure, abridged:
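Human umbilical vein endothelial cells co-cultured with PBMC, LPS-stimulated, exposed to compound for 24 h. IL-8 quantified by ELISA; fitted in both directions against DMSO, with SRB total-protein staining of parallel cultures for cytotoxicity.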

Test [9] in a line: BSK_LPS_SRB: Viability Assessment in the BioMAP Diversity Plus: LPS Assay (AID 2283079).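 Further: total protein by sulforhodamine B absorbance as a cytotoxicity measure; measured one day after compound addition; fitted in both directions against DMSO so loss or gain of signal counts.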 The settings on record: primary human HUVEC with PBMC. The procedure, abridged:
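Co-culture of human umbilical vein endothelial cells and PBMC, read 24 h after dosing. Total protein by 0.1% SRB staining after 10% TCA fixation, absorbance at 560 nm; bidirectional fit against DMSO.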

Read-out in test [10]: Interleukin-1 alpha (IL1a), IL1A (gene 3552)
In words: BSK_LPS_IL1a: BioMAP Diversity Plus: LPS Assay for Interleukin-1 alpha (IL1a) Biomarker Activity (AID 2283080). Particulars: primary human HUVEC with PBMC; actives raise or lower the signal. The procedure, abridged: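 Human umbilical vein endothelial cells co-cultured with PBMC and stimulated with LPS; IL-1a measured by ELISA 24 h after dosing. Bidirectional fitting against DMSO; cytotoxicity checked by SRB staining in parallel cultures.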

Read-out in test [11]: Monocyte Chemoattractant Protein-1 (MCP1), CCL2 (gene 6347)
In words: BSK_LPS_MCP1: BioMAP Diversity Plus: LPS Assay for Monocyte Chemoattractant Protein-1 (MCP1) Biomarker Activity (AID 2283081).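 On AC50: secreted MCP-1 protein quantified by ELISA in culture supernatant.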 Particulars: primary human HUVEC with PBMC; actives raise or lower the signal. The procedure, abridged: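 Human umbilical vein endothelial cells co-cultured with PBMC, LPS-stimulated; secreted MCP-1 measured by ELISA 24 h after compound addition. Bidirectional curve fitting against DMSO baseline; SRB total-protein staining in parallel cultures for cytotoxicity.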

Test [12] is described as follows: BSK_LPS_PGE2: BioMAP Diversity Plus: LPS Assay for Prostaglandin E2 (PGE2) Biomarker Activity (AID 2283082). The settings on record: primary human HUVEC with PBMC; actives raise or lower the signal. The procedure, abridged:
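Compounds were added to the LPS co-culture of endothelium and PBMC, and PGE2 was measured by ELISA after 24 h. Responses in either direction were fitted with DMSO as baseline.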

Read-out in test [13]: Tissue Factor, F3 (gene 2152)
Description: BSK_LPS_TissueFactor: BioMAP Diversity Plus: LPS Assay for Tissue Factor Biomarker Activity (AID 2283084). Particulars: primary human HUVEC with PBMC; actives raise or lower the signal. The procedure, abridged:
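Human umbilical vein endothelial cells co-cultured with PBMC were dosed with compound. Cell-surface CD142 was measured by ELISA 24 h later. Activity was fitted bidirectionally against DMSO, with SRB total-protein staining in parallel cultures for cytotoxicity.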

Read-out in test [14]: Tumor necrosis factor (Homo sapiens) (UniProt P01375)
Description: BSK_LPS_TNFa: BioMAP Diversity Plus: LPS Assay for Tumour Necrosis Factor alpha (TNFa) Biomarker Activity (AID 2283085).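 On AC50: TNFa protein level quantified by ELISA in the co-culture.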 The settings on record: primary human HUVEC with PBMC; actives raise or lower the signal. The procedure, abridged: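 Cells (umbilical vein endothelium plus peripheral blood mononuclear cells) were dosed with chemical, incubated 24 h, then TNFa was quantified by ELISA; values derive from bidirectional fitting with DMSO as baseline.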

Read-out in a further test: CD38, CD38 (gene 952)
In words: BSK_SAg_CD38: BioMAP Diversity Plus: SAg Assay for CD38 Biomarker Activity (AID 2283087). Particulars: primary human HUVEC with PBMC; actives raise or lower the signal. The procedure, abridged: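 CD38 quantified by ELISA (fluorescence) in a superantigen-activated endothelial cell–PBMC co-culture at 24 h post-dose. Activity fitted in both directions relative to DMSO; parallel SRB and Alamar Blue cytotoxicity read-outs.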

Read-out in test [15]: CD40, CD40 (gene 958)
In words: BSK_SAg_CD40: BioMAP Diversity Plus: SAg Assay for CD40 Biomarker Activity (AID 2283088). The settings on record: primary human HUVEC with PBMC; actives raise or lower the signal. The procedure, abridged: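 HUVEC plus PBMC co-culture, superantigen-activated, with CD40 read by ELISA 24 h after dosing. Curves fitted in both directions against DMSO. Overt cytotoxicity checked by parallel SRB total-protein staining.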

Read-out in another test: CD69, CD69 (gene 969)
Description: BSK_SAg_CD69: BioMAP Diversity Plus: SAg Assay for CD69 Biomarker Activity (AID 2283089).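 On AC50: cell surface CD69 protein quantified by ELISA with fluorescence detection.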 Particulars: primary human HUVEC with PBMC; actives raise or lower the signal. The procedure, abridged:
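ELISA, fluorescence read-out: CD69 on human umbilical vein endothelial cell + PBMC co-culture, 24 h post-dosing. Gain or loss of signal fitted bidirectionally against DMSO baseline.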

Read-out in test [16]: Monocyte Chemoattractant Protein-1 (MCP1), CCL2 (gene 6347)
Description: BSK_SAg_MCP1: BioMAP Diversity Plus: SAg Assay for Monocyte Chemoattractant Protein-1 (MCP1) Biomarker Activity (AID 2283090). The settings on record: primary human HUVEC with PBMC; actives raise or lower the signal. The procedure, abridged: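 Values derive from bidirectional fitting of ELISA-measured MCP1 against DMSO controls. Readings were taken 24 h after dosing human vascular endothelial cells co-cultured with peripheral blood mononuclear cells under superantigen stimulation.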

Read-out in test [17]: Macrophage colony-stimulating factor (MCSF), CSF1 (gene 1435)
Description: BSK_LPS_MCSF: BioMAP Diversity Plus: LPS Assay for Macrophage colony-stimulating factor (MCSF) Biomarker Activity (AID 2283083). Particulars: primary human HUVEC with PBMC; actives raise or lower the signal. The procedure, abridged:
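HUVEC–PBMC co-culture, M-CSF measured by ELISA 24 h after chemical dosing. Fitted in both directions relative to DMSO as negative control; overt cytotoxicity assessed by SRB total-protein staining in parallel cultures.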

Read-out in test [18]: Vascular cell adhesion molecule 1 (VCAM1), VCAM1 (gene 7412)
Description: BSK_LPS_VCAM1: BioMAP Diversity Plus: LPS Assay for Vascular cell adhesion molecule 1 (VCAM1) Biomarker Activity (AID 2283086). The settings on record: primary human HUVEC with PBMC; actives raise or lower the signal. The procedure, abridged: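 Cells are dosed in an LPS-stimulated endothelial/mononuclear co-culture and, after 24 h, VCAM-1 is quantified by ELISA. Activity in either direction is fitted relative to the DMSO negative control.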

Calls of active or inactive are those of the source. How the source made its calls: active means hit-call score of the fitted dose curve at least 0.9, where 1 is the maximum; inactive means score below 0.9.

By AC50 is commonly meant the midpoint of the concentration-response curve, whichever way the signal moves.

Sequence of Tumor necrosis factor (Homo sapiens) (P01375 whole entry, looked up): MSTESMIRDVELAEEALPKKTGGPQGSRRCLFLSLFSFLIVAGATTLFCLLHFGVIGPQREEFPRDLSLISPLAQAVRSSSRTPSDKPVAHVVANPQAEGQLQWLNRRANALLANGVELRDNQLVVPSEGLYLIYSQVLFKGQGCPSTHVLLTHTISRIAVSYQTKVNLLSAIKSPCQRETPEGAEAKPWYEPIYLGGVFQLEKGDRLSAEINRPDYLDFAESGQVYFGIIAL
Sequence of E-selectin (Homo sapiens) (P16581 whole entry, looked up): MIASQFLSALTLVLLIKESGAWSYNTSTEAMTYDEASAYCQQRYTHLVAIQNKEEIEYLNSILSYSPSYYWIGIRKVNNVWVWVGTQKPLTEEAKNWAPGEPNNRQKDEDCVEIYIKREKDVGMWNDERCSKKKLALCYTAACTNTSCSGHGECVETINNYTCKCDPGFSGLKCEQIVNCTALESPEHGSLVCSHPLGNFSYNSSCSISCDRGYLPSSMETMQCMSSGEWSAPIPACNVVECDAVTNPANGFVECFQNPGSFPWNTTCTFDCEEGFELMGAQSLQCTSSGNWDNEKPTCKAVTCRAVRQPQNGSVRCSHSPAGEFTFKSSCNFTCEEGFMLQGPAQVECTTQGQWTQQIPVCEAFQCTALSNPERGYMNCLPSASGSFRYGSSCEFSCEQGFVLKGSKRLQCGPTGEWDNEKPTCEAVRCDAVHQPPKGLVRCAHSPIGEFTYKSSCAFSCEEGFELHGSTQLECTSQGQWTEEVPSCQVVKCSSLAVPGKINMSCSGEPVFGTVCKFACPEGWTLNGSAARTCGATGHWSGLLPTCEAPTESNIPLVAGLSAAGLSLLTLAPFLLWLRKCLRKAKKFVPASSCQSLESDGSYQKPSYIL

With `Cc1ccc2c(c1N)C(=O)c1ccccc1C2=O`, the half-maximal activity concentration (AC50) was 6.86 µM (active) in test [1]; 20 µM (active) in [13]; 12.6 µM (active) with CD38, CD38 (gene 952). Besides, the outcome in [2] was “inactive”; in test [3] it was “inactive”; in [4], “inactive”; in test [5], “inactive”; with CD40, CD40 (gene 958) [6] it was “inactive”; in test [7], “inactive”. The result in [8], in test [9], in test [10], in [11], in [12] and in [14] was inactive. The outcome with CD40, CD40 (gene 958) [15] is “inactive”; in the test with CD69, CD69 (gene 969), “inactive”; in [16], “inactive”.
In the case of `c1ccc2c(c1)Nc1ccccc1S2`, the AC50 in test [1] was 27.3 µM (active); in [14] it was 0.148 µM (active); with CD40, CD40 (gene 958) [15], 26.8 µM (active). The outcome in test [2] is “inactive”; in [3] it was “inactive”; in test [4] it was “inactive”; in test [5] it was “inactive”; with CD40, CD40 (gene 958) [6], “inactive”; in [7], “inactive”. For the same compound, the outcome in [8], in test [9], in test [10], in [11], in [17] and in test [13] was inactive. For the same compound, the outcome in test [18] is “inactive”; with CD38, CD38 (gene 952), “inactive”; with CD69, CD69 (gene 969), “inactive”.
Regarding `CCCN(CCC)c1c([N+](=O)[O-])cc(C(C)C)cc1[N+](=O)[O-]`, the outcome in test [1], in [2], in test [3], in test [5], in test [12] and in test [13] was inactive. The AC50 in test [4] is 14.6 µM (active); in the test with CD40, CD40 (gene 958) [6], 31 µM (active); in test [7], 30.8 µM (active); in test [8], 31.9 µM (active); in test [9], 31.2 µM (active); in test [10], 31.5 µM (active). The AC50 in test [11] was 31.3 µM (active); in [14], 35.9 µM (active); with CD38, CD38 (gene 952), 28.6 µM (active); with CD40, CD40 (gene 958) [15] it was 30.1 µM (active); in the test with CD69, CD69 (gene 969), 33.5 µM (active); in test [16], 37.1 µM (active).
As for `O=C(O)C(Cl)Cl`, the outcome in [1] was “inactive”; in test [2] it was “inactive”; in test [3], “inactive”; in test [4] it was “inactive”; in test [5], “inactive”; in the test with CD40, CD40 (gene 958) [6] it was “inactive”. For the same compound, the outcome in [7], in test [8], in [9], in test [10], in test [11] and in test [17] was inactive. The outcome in [14] was “inactive”; with CD38, CD38 (gene 952) it was “inactive”; with CD40, CD40 (gene 958) [15], “inactive”; with CD69, CD69 (gene 969), “inactive”.
